# The list is not random: actives were taken first. Their share in the collection is about 12%.
# Sm TGR inh: S. mansoni TGR enzyme inhibition | purified TGR, DTNB reduction, TNB absorbance 405 nm | actives 3% (n = 360,000) | AID 485364 | Potency, µM (series often up to 114 µM), without a hit: top-dose activity change, negative = inhibition, actives largely listed as inhibitors; also: % is scaled to controls: 0 for no effect and ±100 for the full control effect; nearly all actives have a fitted effect of over 60% in size
#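 Kinetic colorimetric format: TGR-catalysed, NADPH-driven DTNB reduction monitored via TNB absorbance. Enzyme dispensed at 20 nM; compound exposure 15 min at room temperature before reaction start.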
# Pf growth 96h: inhibits malaria parasite growth, 96 h | P. falciparum luciferase reporter growth, 96 h | Potency, µM (series often up to 28.7 µM), for the others: top-dose activity change, negative = inhibition, usual class: inhibitors | actives 6.9% (n = 320,000); also: % is scaled to controls: 0 for no effect and ±100 for the full control effect
#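 Parasite growth measured via integrated firefly luciferase reporter in P. falciparum. Infected erythrocytes at 2% hematocrit, 0.05% parasitemia final were treated 96 hours at 37 C under 5% CO2, and luminescence was read.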
# Pf growth 48h: inhibits P. falciparum growth in the first generation, 48 h; P. falciparum luciferase growth in erythrocytes, 48 h; Potency, µM (highest dose often 28.7 µM), without a hit: top-dose activity change, negative = inhibition, usual class: inhibitors; actives 5.9% (n = 310,000); AID 504832; also: % is scaled to controls: 0 for no effect and ±100 for the full control effect
#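 Luminescence readout; reporter = integrated firefly luciferase in P. falciparum. RBC culture at 2% hematocrit, 0.1% parasitemia final, 37 C/5% CO2; decreased signal taken as growth inhibition.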
# SARS PLpro yeast: inhibitors of SARS-CoV papain-like protease in yeast; actives 0.19% (n = 330,000); Potency, µM (highest dose often 32.9 µM), for the others: at the top dose activity, positive = growth rescue, most hits filed as activators; S. cerevisiae expressing SARS-CoV PLpro, growth rescue; calls by dose curve; also: 0% is about no effect; nearly all actives have a fitted effect of over 55% in size
# * hit, by the source's call; ? = inconclusive; · = no result shown; [ ] = another dose, or the depositor's remark. Unless noted, calls follow the shape of the dose curve; as a rule, active = well fitted curve in the direction sought with a large enough effect; inconclusive = small, poorly fitted or top-dose-only effect, or another doubt; inactive = no such curve, though single readings can be large; an effect the other way counts as inactive or inconclusive. Potency is read from the fitted curve at half-maximal effect.
SMILES,Sm TGR inh,Pf growth 96h,Pf growth 48h,SARS PLpro yeast
CCOC(=O)Cc1csc(N/N=C\c2ccc(N(C)C)cc2)n1,0%,9.3µM*,7.4µM*,12%
COc1ccccc1NC(=S)N(Cc1ccco1)Cc1cc2ccc(C)c(C)c2[nH]c1=O,-12%,150%,12µM*,13%
O=[N+]([O-])c1ccc([As](=O)(O)O)cc1,·,1.7µM*,3µM*,·
CCOC(=O)c1cccc(NC(=O)c2ccc3c(c2)nnn3C2CCCC2)c1,11%,·,·,·
Oc1c(Cl)cc(Cl)cc1/C=N/Nc1ncc(Br)cn1,-7%,15µM*,0.093µM*,-2%
CC1=NN(c2ccccc2)C(=O)/C1=C/c1c(O)[nH]c(=S)[nH]c1=O,8.9µM*,45%,6%,-1%
CC(=O)c1ccc(NC(=O)CSc2nc(=O)n(Cc3ccccn3)c3c2CCC3)cc1,-1%,·,·,·
O=C(CSc1nc(=O)n(Cc2ccco2)c2c1CCC2)NCc1ccc(Cl)cc1,-31%,·,·,·
COc1cccc(-n2ccnc2SCC(=O)Nc2c(C)cc(C)cc2C)c1,1%,·,·,·
COc1ccccc1C(CC(=O)O)NS(=O)(=O)c1ccc2c(c1)N(C(C)=O)CC(C)O2 (configuration not stated),1%,?,3%,0%
Cn1cc(S(=O)(=O)N2CCCCCC2)cc1C(=O)N1CCN(c2ccc(Cl)cc2)CC1,-1%,·,·,·
CN(C)C(=O)Oc1cccc(OCc2n(C)c3ccccc3[n+]2C)c1,-2%,2.9µM*,?,7%
CN(CC(=O)NCc1ccccn1)S(=O)(=O)c1ccc(F)cc1,-19%,15µM*,17%,-1%
CCOC(=O)N1CCN(C(=O)CCc2ccc(S(=O)(=O)NC(C)(C)C)cc2)CC1,-2%,8%,-8%,7%
COC(=O)C1=C(c2ccccc2OCc2ccccc2)C[C@@H]2CC[C@H]1N2C(=O)NCc1ccc(Br)cc1,-2%,?,10µM*,1%
Cc1ccc(C(=O)CSc2n[nH]c(-c3ccco3)n2)cc1C,?,?,3%,-8%
C#Cc1ccc(CN2CCC(Oc3cc(C(=O)NC4CC4)ccc3OC)CC2)cc1,-1%,-1%,13µM*,2%
COc1cc(OC)c(NC(=O)C(C)n2nc(-c3ccc(C)cc3)c3c(c2=O)CCCC3)cc1Cl (configuration not stated),5%,·,·,·
CCOc1ccc2c(c1)c(=O)c(C(=O)c1ccc(CC)cc1)cn2CC(=O)Nc1ccccc1OC,-5%,·,·,·
COc1ccc(NC(=O)CSc2ccc(-c3ccco3)nn2)cc1OC,45µM*,?,-5%,6%
CCC(=O)N1c2ccc(S(=O)(=O)CCC(=O)Nc3ccc(Br)c(C)c3)cc2CC1C (configuration not stated),-1%,·,·,·
O=C(CSCc1ccc(F)cc1)Nc1ccc(N2CCOCC2)cc1N1CCOCC1,0%,13µM*,5.9µM*,8%
Cc1[nH]c(-c2ccco2)nc1C(=O)O,?,6.6µM*,10%,-7%
CCC1CCCCN1C(=O)CCCOc1ccccc1 (configuration not stated),-9%,89%,·,8%
C/C(=N\NC(=O)Cc1ccc(Cl)c(Cl)c1)c1cccnc1,-3%,-24%,4%,-3%
SMILES,Sm TGR inh,Pf growth 96h,Pf growth 48h,SARS PLpro yeast
CN(CC(O)COc1ccccc1F)C1CCCCC1 (configuration not stated),-1%,35%,-16%[5.75 µM],0%
O=C(c1ccc(Cl)cc1)c1cn(Cc2ccccc2)c2cc3c(cc2c1=O)OCCO3,3%,·,·,·
Cc1ccc(NC(=O)/C(=C\c2ccco2)NC(=O)c2ccco2)cc1,45µM*,?,9%,0%
Cc1ccc(S(=O)(=O)/N=C2\C(=O)c3ccccc3C([O-])=C2n2cc[n+](CCC(C)C)c2)cc1,-18%,3.3µM*,13µM*,-2%
O=C(NCc1nc2ccccc2[nH]1)C1=C[C@H](c2csc3ccccc23)C[C@H](OCc2ccc(CO)cc2)O1,20%,15µM*,12µM*,4%
Cc1cccc(-c2noc(-c3ccc(N4CCN(C)CC4)c([N+](=O)[O-])c3)n2)c1,-1%,·,·,·
COc1ccc(Cl)cc1NC(=O)CCS(=O)(=O)c1ccc(C)cc1,-21%,-9%,10%,1%
CCCCC1C(=O)N(c2ccccc2)N(c2ccccc2)C1=O,-26%,3.3µM*,?,2%
